ALOX12 inh: blocks human arachidonate 12S-lipoxygenase. purified 12hLO, xylenol orange hydroperoxide absorbance. AID 1671190. P18054. Potency, µM (series often up to 108 µM), inactives show top-dose activity change, negative = inhibition, usual class: inhibitors. 580,000 compounds, 1.1% hits
Target sequence (P18054 whole entry, looked up): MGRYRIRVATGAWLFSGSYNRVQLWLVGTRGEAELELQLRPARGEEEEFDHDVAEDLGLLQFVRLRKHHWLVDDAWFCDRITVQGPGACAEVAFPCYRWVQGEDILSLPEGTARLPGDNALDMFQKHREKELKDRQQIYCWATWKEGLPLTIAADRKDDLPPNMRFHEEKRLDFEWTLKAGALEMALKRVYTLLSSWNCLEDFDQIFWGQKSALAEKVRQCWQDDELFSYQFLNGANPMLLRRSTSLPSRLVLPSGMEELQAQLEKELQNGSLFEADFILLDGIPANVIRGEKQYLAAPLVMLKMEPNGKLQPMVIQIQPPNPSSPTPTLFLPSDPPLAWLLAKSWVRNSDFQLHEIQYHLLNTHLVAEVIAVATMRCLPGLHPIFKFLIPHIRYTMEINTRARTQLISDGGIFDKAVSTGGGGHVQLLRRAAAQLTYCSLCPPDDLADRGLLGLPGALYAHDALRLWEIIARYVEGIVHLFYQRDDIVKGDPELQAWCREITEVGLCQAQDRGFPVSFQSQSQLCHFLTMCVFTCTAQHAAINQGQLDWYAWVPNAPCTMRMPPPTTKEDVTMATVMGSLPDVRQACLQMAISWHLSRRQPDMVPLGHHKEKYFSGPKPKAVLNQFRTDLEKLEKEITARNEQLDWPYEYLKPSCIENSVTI
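Purified human 12hLO at 150 nM in 25 mM Hepes, 0.01% Triton X-100, pH 7.0, preincubated 15 min at room temperature with compound. Reaction started with 40 uM arachidonic acid, 30 min at room temperature. Hydroperoxide measured by Fe-xylenol orange, 573/405 nm absorbance ratio.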
Gal4-VP16 FLuc: Gal4-VP16 reporter inhibition counter-screen; Drosophila S2 Gal4-VP16 UAS-luciferase, luminescence, 20 h; Potency, µM (highest dose often 53.6 µM), for inactives: top-dose activity, negative = inhibition, hits mostly inhibitors; 310,000 compounds, 3.5% hits;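 also: Gal4-VP16 expression switched on by copper sulfate through the metallothionein promoter; nearly all actives have a fitted effect of over 50% in size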
RORgamma inh: ROR gamma (mouse) transcription inhibition; 310,000 compounds, 5.4% hits; P51450; Potency, µM (series often up to 53.6 µM), inactives show at the top dose activity change, negative = inhibition, hits mostly inhibitors; Drosophila S2 Gal4-RORgamma UAS-luciferase reporter, 20 h; also: nearly all actives have a fitted effect of over 60% in size
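Luciferase reporter read in Schneider cells carrying Gal4-RORγ (mouse) and UAS-Photinus luciferase; cells given compound 1 h before 700 uM copper sulfate induction, then incubated 20 h at ambient temperature.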
TDP1 cell CPT: DT40-hTDP1 cell growth loss with CPT; chicken DT40 Tdp1-/-;hTDP1 cells + 20 nM CPT, ATP luminescence, 48 h; Potency, µM (titrated, usually from 46.2 µM), inactives show at the top dose activity change, negative = growth inhibition, usual class: inhibitors; 420,000 compounds, 12% hits; AID 686979; also: nearly all actives have a fitted effect of over 55% in size
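Chicken DT40 Tdp1-/- cells complemented with human TDP1, 400 cells/well, exposed to compounds plus 20 nM camptothecin for at least 48 h at 37 C; viability read as ATP content by CellTiter-Glo luminescence.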
DT40 TDP1 no CPT: qHTS for Inhibitors of human tyrosyl-DNA phosphodiesterase 1 (TDP1): qHTS in cells in absence of CPT | 420,000 compounds, 15% hits | AID 686978, 2013 | Potency, µM (doses to about 46.2 µM), without a hit: top-dose activity change, negative = growth inhibition, usual class: inhibitors | DT40 Tdp1-/- hTDP1 cells, no CPT, ATP luminescence, 48 h; also: nearly all actives have a fitted effect of over 55% in size
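Compound effects on proliferation are scored in DT40 Tdp1-/-;hTDP1 cells in the absence of CPT. ATP levels (CellTiter-Glo luminescence) are recorded after a ≥48 hr, 37 °C incubation.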
ELG1 repair inh: inhibitors of ELG1-dependent DNA repair in HEK293T cells; HEK293T ELG1-luciferase reporter, luminescence, 16 h; DNA damage induced by 5-fluorouridine; Potency, µM (titrated, usually from 46.1 µM), without a hit: top-dose activity change, negative = inhibition, usual class: inhibitors; 330,000 compounds, 2.3% hits; also: nearly all actives have a fitted effect of over 55% in size
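DMSO vehicle served as the neutral condition. Each well held 2,000 cells given 5-fluorouridine plus compound; after 16 hr at 37 °C/5% CO2, ONE-Glo was added and luciferase measured 30 min later.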
* hit, by the source's call. In the library only some 15% were active in any assay of this set; here they are far more common. Calls follow the shape of the dose curve; as a rule, active = well fitted curve in the direction sought with a large enough effect; inconclusive = small, poorly fitted or top-dose-only effect, or another doubt; inactive = no such curve, though single readings can be large; an effect the other way counts as inactive or inconclusive. % is scaled to controls: 0 for no effect and ±100 for the full control effect; potency is read from the fitted curve at half-maximal effect.

For O=C(c1cn(CC2CCCO2)nn1)N1CCN(c2cccc(C(F)(F)F)c2)CC1 (configuration not stated) the results were ALOX12 inh 15%.
`CCOC(=O)c1c(C)[nH]sc1=S` gave ALOX12 inh inconclusive, Gal4-VP16 FLuc inconclusive, RORgamma inh 6.3µM*, TDP1 cell CPT -11%, DT40 TDP1 no CPT -27% and ELG1 repair inh -1%.
Screening O=C(NC1CC1)c1ccc2c(c1)C1C3CCC(C3)C1C(c1ccccc1)N2 (configuration not stated) returned ALOX12 inh -14%, Gal4-VP16 FLuc -8%, RORgamma inh 34%, TDP1 cell CPT inconclusive, DT40 TDP1 no CPT 26µM* and ELG1 repair inh -22%.
Screening COC(=O)[C@@]1(Cc2ccc(OC)cc2)[C@@H]2[C@@H](CC(=O)[C@H]2CC(=O)C(=O)N(C)C)CN1C(=O)c1ccccc1 returned ALOX12 inh 1%, Gal4-VP16 FLuc 4%, RORgamma inh inconclusive, TDP1 cell CPT 23µM*, DT40 TDP1 no CPT inconclusive and ELG1 repair inh 3%.
For COc1ccc(C(=O)NC2CCN(c3cc(-c4ccc(Cl)cc4)[nH]n3)C2)cc1F (configuration not stated) the results were ALOX12 inh 17%.
For COc1ccc(CCNCCN2CCOCC2)cc1 the results were ALOX12 inh inconclusive, Gal4-VP16 FLuc 1%, RORgamma inh 0%, TDP1 cell CPT 3%, DT40 TDP1 no CPT -14% and ELG1 repair inh -6%.
For COCCCNC(=O)C[C@H]1C[C@H](C(=O)N2CCCCC2)[C@@]2(CCc3ccccc3)c3[nH]c4ccc(Cl)cc4c3CCN2C1=O the results were ALOX12 inh 19%, TDP1 cell CPT 8.2µM*, DT40 TDP1 no CPT 4.6µM* and ELG1 repair inh 21µM*.
Screening O=C1ON=C(c2ccccc2)/C1=C/c1ccc(O)c(O)c1 returned ALOX12 inh inconclusive, Gal4-VP16 FLuc inconclusive, RORgamma inh inconclusive, TDP1 cell CPT inconclusive, DT40 TDP1 no CPT inconclusive and ELG1 repair inh 19%.
CCCC1COC(Cn2cncn2)(c2ccc(C)cc2)O1 (configuration not stated) was read as ALOX12 inh 19%, Gal4-VP16 FLuc 3%, RORgamma inh -24%, TDP1 cell CPT 23µM*, DT40 TDP1 no CPT 11µM* and ELG1 repair inh -1%.
`Oc1ccccc1-c1cc(-c2ccc(F)cc2)n[nH]1` gave ALOX12 inh inconclusive, Gal4-VP16 FLuc -80%, RORgamma inh inconclusive, TDP1 cell CPT inconclusive, DT40 TDP1 no CPT 15µM* and ELG1 repair inh inconclusive.
`COc1cccc(C(O)c2nc(-c3cccc(NC(C)=O)c3)cs2)c1` (configuration not stated) gave ALOX12 inh 9%, TDP1 cell CPT inconclusive and DT40 TDP1 no CPT -23%.
For O=C(CSc1nnc(-c2ccncc2)n1CC(F)(F)F)NCC1CC1 the results were ALOX12 inh -7%.
C[C@@]1(O)CCN(C(=O)c2ccc(N3CCCC3=O)cc2)C[C@@H]1O was read as ALOX12 inh 24%.
Cc1ccc2c(c1)c1c3n2CCN(C(=O)c2cccc(C(F)(F)F)c2)C3CCC1 (configuration not stated) was read as ALOX12 inh -4%, TDP1 cell CPT inconclusive and DT40 TDP1 no CPT 23µM*.
`O=C1C=C(c2ccc3[nH]ccc3c2)C[C@@H](c2ccc(F)cc2)C1` gave ALOX12 inh inconclusive, TDP1 cell CPT 12µM*, DT40 TDP1 no CPT inconclusive and ELG1 repair inh inconclusive.
Screening COCc1cc(=O)[nH]c(SCCS(=O)(=O)c2ccc(Cl)cc2Cl)n1 returned ALOX12 inh -97%, Gal4-VP16 FLuc 0%, RORgamma inh 17%, TDP1 cell CPT 21µM*, DT40 TDP1 no CPT inconclusive and ELG1 repair inh inconclusive.

Source: PubChem BioAssay
